PubChem BioAssay (NCATS)
Records with an inconclusive call do not appear. Activity calls are given as the source filed them. Unless noted, calls come from the whole dose curve; as a rule, active = well fitted curve in the direction sought with a large enough effect; inconclusive = small, poorly fitted or top-dose-only effect, or another doubt; inactive = no such curve, though single readings can be large; an effect the other way counts as inactive or inconclusive.

What was measured:
[1] = molecular target: Atrial natriuretic peptide receptor 1 (Homo sapiens) (UniProt P16066); assay: Natriuretic polypeptide receptor (hNpr1) antagonism - Pilot screen (AID 1347049; calls by dose curve;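 note: agonist-evoked cGMP luminescence read 20 min after hNppA addition; series mostly up to about 58 µM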)
Procedure, shortened: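 Readout is cGMP-driven firefly luciferase luminescence in HEK293 cells carrying hNpr1 and a PDE5-domain GloSensor, read before and 20 min after 0.1 nM hNppA stimulation. Cells had 2% substrate reagent for 2 h and test compound for 30 min.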

[2] = molecular target: Atrial natriuretic peptide receptor 2 (Homo sapiens) (UniProt P20594); assay: Natriuretic polypeptide receptor (hNpr2) antagonism - Pilot subtype selectivity assay (AID 1347050; calls by dose curve)
Procedure, shortened: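 Pilot selectivity screen against hNpr2: HEK293 cGMP-sensor cells are treated with LOPAC1280 compounds, then with hNppC peptide at 1 nM final. The cGMP-driven luminescence change over 20 min at room temperature is the read-out.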

[3] = NS1 protein of Zika virus - qHTS assay to identify small molecule inhibitors in human HEK 293 cells (AID 1347053); note: series mostly up to about 46 µM; nearly all actives have a fitted effect of over 55% in size
Procedure, shortened: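 HEK 293 cells pretreated with compound for 1 h, then infected with ZIKV MR766 (MOI 0.5) for 24 h at 37 C. NS1 detected by TR-FRET with two anti-NS1 antibodies; normalized to uninfected (0%) and infected (100%) wells.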

[4] = molecular target: T1, Tyrosine-protein phosphatase non-receptor type substrate 1 (Homo sapiens) + Leukocyte surface antigen CD47 (Homo sapiens) (UniProt P78324+Q08722); assay: CD47-SIRPalpha protein protein interaction - LANCE assay qHTS validation (AID 1347057; active = well fitted curve in the direction sought with a large enough effect in the signal ratio, with a control signal flat, not every such curve was filed as active; the % refers to the signal ratio; note: series mostly up to about 38 µM)
Procedure, shortened: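 First, His-tagged CD47 and Eu-labelled anti-His antibody met the compound for 30 min; next, site-specifically biotinylated SIRPalpha was added for 30 min; finally streptavidin-APC was added before reading the TR-FRET ratio.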

[5] = molecular target: T1, Tyrosine-protein phosphatase non-receptor type substrate 1 (Homo sapiens) + Leukocyte surface antigen CD47 (Homo sapiens); assay: CD47-SIRPalpha protein protein interaction - HTRF assay qHTS validation (AID 1347058; active = well fitted curve in the direction sought with a large enough effect in the signal ratio, not every such curve was filed as active; the % refers to the signal ratio;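 note: recombinant soluble extracellular CD47 with His tag and biotinylated SIRPalpha domains; series mostly up to about 38 µM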)
Procedure, shortened: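 TR-FRET read (Ch1/Ch2 ratio) of soluble extracellular CD47 and Avi-biotinylated SIRPalpha domains in PBS pH 7.4 with 0.05% IGEPAL; 7-point compound titration. Sequential 30 min room-temperature steps; non-biotinylated SIRPalpha as control inhibitor.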

[6] = molecular target: T1, Tyrosine-protein phosphatase non-receptor type substrate 1 (Homo sapiens) + Leukocyte surface antigen CD47 (Homo sapiens); assay: CD47-SIRPalpha protein protein interaction - Alpha assay qHTS validation (AID 1347059);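 note: bead proximity luminescence from CD47 binding SIRPalpha after compound preincubation with SIRPalpha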
Procedure, shortened: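 Binding is measured by AlphaScreen proximity: Ni-NTA acceptor beads capture His-CD47, streptavidin donor beads capture biotin-SIRPalpha. Each of three additions (SIRPalpha with compound, CD47, beads) incubates 30 min at room temperature protected from light.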

[7] = molecular target: Parathyroid hormone/parathyroid hormone-related peptide receptor (Homo sapiens) (UniProt Q03431); assay: qHTS for PTHR1 Agonists: Optimization Screen against the NCGC LOPAC library (AID 1347079);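 note: GloSensor cAMP luminescence in HEK-293 GP2 cells expressing human PTHR1 with IBMX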
Procedure, shortened: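 Agonist readout: GloSensor cAMP luminescence, read after 15 min at room temperature. HEK-293-derived GP2 line carries PTHR1; compounds tested as a titration for 1 hr at 37C in presence of IBMX. M-PTH (1-15) served as control.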

[8] = qHTS for Inhibitors of the Functional Ribonucleoprotein Complex (vRNP) of Lassa (LASV) Arenavirus: LASV Primary Screen - GLuc reporter signal (AID 1347082; calls by dose curve; tested in HEK293 reporter line; note: series mostly up to about 57 µM; nearly all actives have a fitted effect of over 60% in size)
[9] = qHTS for Inhibitors of the Functional Ribonucleoprotein Complex (vRNP) of Lassa (LASV) Arenavirus: Viability assay - alamar blue signal for LASV Primary Screen (AID 1347083; calls by dose curve; tested in HEK293 reporter line; note: series mostly up to about 57 µM; nearly all actives have a fitted effect of over 80% in size)
[10] = qHTS for Inhibitors of the Functional Ribonucleoprotein Complex (vRNP) of Lymphocytic Choriomeningitis Arenaviruses (LCMV): Viability assay - alamar blue signal for LCMV Primary Screen (AID 1347085; calls by dose curve; tested in HEK293 reporter line; note: series mostly up to about 57 µM; nearly all actives have a fitted effect of over 80% in size)
[11] = molecular target: Nucleoprotein (Lymphocytic choriomeningitis virus (strain Armstrong)) (UniProt P09992); assay: qHTS for Inhibitors of the Functional Ribonucleoprotein Complex (vRNP) of Lymphocytic Choriomeningitis Arenaviruses (LCMV): LCMV Primary Screen - GLuc reporter signal (AID 1347086; calls by dose curve; note: series mostly up to about 57 µM; nearly all actives have a fitted effect of over 70% in size)
[12] = qHTS of pediatric cancer cell lines to identify multiple opportunities for drug repurposing: Primary screen for TC32 cells (AID 1347089); note: nearly all actives have a fitted effect of over 60% in size
Procedure, shortened: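 Luminescent ATP read-out (CellTiter-Glo) of metabolically active TC32 cells after 48 h exposure. Concentration-response curves came from 11-point (MIPE, 0.78 nM–46 µM) or 8-point (NPC, 0.59 nM–46 µM) primary titrations; follow-up used 11 points.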

[13] = qHTS of pediatric cancer cell lines to identify multiple opportunities for drug repurposing: Primary screen for SJ-GBM2 cells (AID 1347091)
Procedure, shortened: (§1)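 Cell viability, CellTiter-Glo luminescence; 500-1,000 cells/well, 8- or 11-point titration, 48 h compound exposure at 37 degrees C, 5% CO2. Controls: DMSO neutral, bortezomib 2.3 µM final as positive.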

[14] = qHTS of pediatric cancer cell lines to identify multiple opportunities for drug repurposing: Primary screen for A673 cells (AID 1347092); note: nearly all actives have a fitted effect of over 45% in size
Procedure, shortened: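 Cell viability of A673 measured by CellTiter-Glo ATP luminescence after 48 hours compound exposure. Dilution series spanned 0.78 nM to 46 µM (MIPE, 11-point) or 0.59 nM to 46 µM (NPC, 8-point); bortezomib 2.3 uM positive control.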

[15] = qHTS of pediatric cancer cell lines to identify multiple opportunities for drug repurposing: Primary screen for BT-37 cells (AID 1347094); note: series mostly up to about 57 µM
Procedure, shortened: (§2)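 Following a 5-hour attachment period, cells at 500-1,000/well received compounds and were cultured for 48 hours. CellTiter-Glo was added and luminescence read to estimate viable, metabolically active cells.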

[16] = qHTS of pediatric cancer cell lines to identify multiple opportunities for drug repurposing: Primary screen for U-2 OS cells (AID 1347096); note: nearly all actives have a fitted effect of over 50% in size
Procedure, shortened: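 Cells (500-1,000/well) rested 5 h, then received compounds for 48 h; metabolically active cells were measured by CellTiter-Glo luminescence. Final concentrations spanned up to 46 µM (MIPE, 11-point) or 0.59 nM-46 µM (NPC, 8-point) in primary screens, 11-point in follow-ups.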

[17] = qHTS of pediatric cancer cell lines to identify multiple opportunities for drug repurposing: Primary screen for Saos-2 cells (AID 1347097); note: nearly all actives have a fitted effect of over 40% in size
Procedure, shortened: as §2

[18] = qHTS of pediatric cancer cell lines to identify multiple opportunities for drug repurposing: Primary screen for DAOY cells (AID 1347090); note: series mostly up to about 46 µM; nearly all actives have a fitted effect of over 55% in size
Procedure, shortened: as §1

[19] = qHTS of pediatric cancer cell lines to identify multiple opportunities for drug repurposing: Primary screen for SK-N-MC cells (AID 1347093); note: series mostly up to about 46 µM
Procedure, shortened: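 Metabolically active cells were quantified by ATP-dependent luminescence (CellTiter-Glo, 15 min at room temperature) following 48 h treatment. Cells had been plated at 500-1,000 per well and settled for 5 h beforehand.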

[20] = qHTS of pediatric cancer cell lines to identify multiple opportunities for drug repurposing: Primary screen for NB-EBc1 cells (AID 1347095)
Procedure, shortened: as §2

Measured: Potency

T1 sequence (P78324 whole entry, looked up): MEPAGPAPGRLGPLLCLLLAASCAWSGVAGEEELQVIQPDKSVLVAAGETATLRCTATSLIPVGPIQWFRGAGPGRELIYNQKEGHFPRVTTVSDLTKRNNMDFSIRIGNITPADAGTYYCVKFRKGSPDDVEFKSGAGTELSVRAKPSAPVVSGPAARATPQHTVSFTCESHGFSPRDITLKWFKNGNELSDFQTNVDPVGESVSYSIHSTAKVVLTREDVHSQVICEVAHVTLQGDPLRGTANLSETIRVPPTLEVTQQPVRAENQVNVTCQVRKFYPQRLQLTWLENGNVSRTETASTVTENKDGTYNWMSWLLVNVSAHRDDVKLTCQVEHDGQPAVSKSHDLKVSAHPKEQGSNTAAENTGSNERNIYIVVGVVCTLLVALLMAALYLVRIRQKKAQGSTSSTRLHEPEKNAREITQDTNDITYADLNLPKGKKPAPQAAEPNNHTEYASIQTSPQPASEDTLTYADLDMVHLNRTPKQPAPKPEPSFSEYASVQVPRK
T1 sequence (Q08722 whole entry, looked up): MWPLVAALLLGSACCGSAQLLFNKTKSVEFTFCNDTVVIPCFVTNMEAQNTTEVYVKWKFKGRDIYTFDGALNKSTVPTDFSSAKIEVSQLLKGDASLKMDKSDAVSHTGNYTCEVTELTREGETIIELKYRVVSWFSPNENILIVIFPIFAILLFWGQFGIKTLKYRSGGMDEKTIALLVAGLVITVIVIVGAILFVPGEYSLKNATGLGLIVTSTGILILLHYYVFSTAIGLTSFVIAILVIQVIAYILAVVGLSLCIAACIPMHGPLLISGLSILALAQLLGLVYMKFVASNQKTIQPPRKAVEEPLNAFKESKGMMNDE
Nucleoprotein (Lymphocytic choriomeningitis virus (strain Armstrong)), sequence (P09992 whole entry, looked up): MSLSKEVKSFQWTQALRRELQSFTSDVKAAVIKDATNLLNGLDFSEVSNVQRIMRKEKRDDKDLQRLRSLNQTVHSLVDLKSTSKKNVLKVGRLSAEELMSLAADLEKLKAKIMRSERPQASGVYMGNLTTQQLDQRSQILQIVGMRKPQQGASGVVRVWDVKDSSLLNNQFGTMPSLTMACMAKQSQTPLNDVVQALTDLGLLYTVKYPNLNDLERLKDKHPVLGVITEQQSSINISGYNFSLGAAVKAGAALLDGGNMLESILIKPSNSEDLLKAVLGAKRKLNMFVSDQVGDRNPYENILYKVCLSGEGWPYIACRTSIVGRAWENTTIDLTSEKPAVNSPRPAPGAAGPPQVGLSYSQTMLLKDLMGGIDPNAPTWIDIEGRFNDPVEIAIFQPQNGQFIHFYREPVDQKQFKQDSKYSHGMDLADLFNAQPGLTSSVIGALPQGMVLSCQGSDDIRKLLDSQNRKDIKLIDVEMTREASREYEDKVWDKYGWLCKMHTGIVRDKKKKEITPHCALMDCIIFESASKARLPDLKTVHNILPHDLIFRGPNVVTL
Parathyroid hormone/parathyroid hormone-related peptide receptor (Homo sapiens), sequence (Q03431 whole entry, looked up): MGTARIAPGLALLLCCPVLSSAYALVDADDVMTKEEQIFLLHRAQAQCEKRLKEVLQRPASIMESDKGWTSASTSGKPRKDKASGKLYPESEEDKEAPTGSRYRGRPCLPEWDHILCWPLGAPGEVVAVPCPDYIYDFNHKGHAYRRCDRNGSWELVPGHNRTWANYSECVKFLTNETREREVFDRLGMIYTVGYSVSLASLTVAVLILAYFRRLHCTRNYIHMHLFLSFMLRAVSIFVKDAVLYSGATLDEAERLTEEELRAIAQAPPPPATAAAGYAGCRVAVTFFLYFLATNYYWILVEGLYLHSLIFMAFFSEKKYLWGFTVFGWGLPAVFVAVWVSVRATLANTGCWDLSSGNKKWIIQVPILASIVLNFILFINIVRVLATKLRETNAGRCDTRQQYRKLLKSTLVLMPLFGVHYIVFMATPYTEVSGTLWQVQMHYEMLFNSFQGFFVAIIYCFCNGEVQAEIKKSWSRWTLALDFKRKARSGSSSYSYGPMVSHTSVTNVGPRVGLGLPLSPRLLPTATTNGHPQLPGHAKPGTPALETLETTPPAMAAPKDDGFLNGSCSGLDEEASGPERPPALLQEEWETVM
Atrial natriuretic peptide receptor 2 (Homo sapiens), sequence (P20594 whole entry, looked up): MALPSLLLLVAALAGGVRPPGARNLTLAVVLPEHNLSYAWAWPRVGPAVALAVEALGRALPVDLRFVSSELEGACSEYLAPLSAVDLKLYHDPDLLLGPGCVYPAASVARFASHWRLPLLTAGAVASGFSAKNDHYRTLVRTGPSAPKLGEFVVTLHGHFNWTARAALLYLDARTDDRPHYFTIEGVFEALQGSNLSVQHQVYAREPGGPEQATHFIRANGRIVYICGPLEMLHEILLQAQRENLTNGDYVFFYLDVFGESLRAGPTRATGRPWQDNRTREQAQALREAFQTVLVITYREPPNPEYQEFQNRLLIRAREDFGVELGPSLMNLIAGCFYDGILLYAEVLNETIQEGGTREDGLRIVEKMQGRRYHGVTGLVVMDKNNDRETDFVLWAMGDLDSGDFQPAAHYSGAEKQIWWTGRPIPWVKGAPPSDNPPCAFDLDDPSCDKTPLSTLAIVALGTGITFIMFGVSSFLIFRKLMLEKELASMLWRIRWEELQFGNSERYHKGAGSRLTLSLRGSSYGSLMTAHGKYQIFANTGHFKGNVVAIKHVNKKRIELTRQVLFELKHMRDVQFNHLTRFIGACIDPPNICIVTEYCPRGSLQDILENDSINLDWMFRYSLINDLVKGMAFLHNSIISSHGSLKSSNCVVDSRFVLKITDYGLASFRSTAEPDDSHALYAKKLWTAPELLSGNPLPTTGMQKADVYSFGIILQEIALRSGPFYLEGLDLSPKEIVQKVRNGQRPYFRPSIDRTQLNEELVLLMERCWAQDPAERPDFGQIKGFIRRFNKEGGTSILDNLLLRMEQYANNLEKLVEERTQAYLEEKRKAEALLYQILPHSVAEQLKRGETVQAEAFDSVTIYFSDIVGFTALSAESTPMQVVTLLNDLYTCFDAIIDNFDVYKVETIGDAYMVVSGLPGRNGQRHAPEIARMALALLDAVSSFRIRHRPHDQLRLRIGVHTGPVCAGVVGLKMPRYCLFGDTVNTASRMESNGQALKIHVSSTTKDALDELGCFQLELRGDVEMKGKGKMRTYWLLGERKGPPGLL
Atrial natriuretic peptide receptor 1 (Homo sapiens), sequence (P16066 whole entry, looked up): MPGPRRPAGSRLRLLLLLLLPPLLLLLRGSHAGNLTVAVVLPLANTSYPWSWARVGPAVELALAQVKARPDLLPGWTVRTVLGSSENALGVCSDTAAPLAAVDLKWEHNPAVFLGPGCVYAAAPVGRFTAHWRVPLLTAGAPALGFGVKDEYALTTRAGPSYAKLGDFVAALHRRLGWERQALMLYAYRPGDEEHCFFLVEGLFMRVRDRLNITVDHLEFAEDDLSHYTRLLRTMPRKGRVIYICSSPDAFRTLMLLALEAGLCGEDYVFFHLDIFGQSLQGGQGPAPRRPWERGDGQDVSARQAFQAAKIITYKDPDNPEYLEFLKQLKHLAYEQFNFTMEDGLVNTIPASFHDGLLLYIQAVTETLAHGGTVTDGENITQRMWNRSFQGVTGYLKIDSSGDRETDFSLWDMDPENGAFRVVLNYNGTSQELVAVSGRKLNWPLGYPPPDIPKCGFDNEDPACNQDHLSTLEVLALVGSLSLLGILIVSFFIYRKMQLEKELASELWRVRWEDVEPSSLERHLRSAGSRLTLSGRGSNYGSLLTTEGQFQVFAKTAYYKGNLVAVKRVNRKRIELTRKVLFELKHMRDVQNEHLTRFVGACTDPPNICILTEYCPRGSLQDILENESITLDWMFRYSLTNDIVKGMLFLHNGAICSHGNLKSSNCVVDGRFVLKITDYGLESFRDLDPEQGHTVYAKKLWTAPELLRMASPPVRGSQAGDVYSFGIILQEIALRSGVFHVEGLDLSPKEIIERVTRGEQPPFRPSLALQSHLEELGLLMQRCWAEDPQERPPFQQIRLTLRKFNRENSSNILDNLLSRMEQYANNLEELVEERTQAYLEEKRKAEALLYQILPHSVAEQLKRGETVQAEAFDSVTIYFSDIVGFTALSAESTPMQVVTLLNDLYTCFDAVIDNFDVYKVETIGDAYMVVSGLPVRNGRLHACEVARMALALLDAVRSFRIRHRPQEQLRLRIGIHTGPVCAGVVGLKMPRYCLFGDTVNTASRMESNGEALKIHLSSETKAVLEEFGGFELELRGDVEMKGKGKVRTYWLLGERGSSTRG

COC(=O)C1=CCCN(C)C1
not listed: [18] | [19] | [20]
inactive: all other assays above

Cc1ccc(N=CN(C)C=Nc2ccc(C)cc2C)c(C)c1
not listed: [1] | [2] | [4] | [5] | [6] | [7]
inactive: all other assays above

C[N+]1(CCC(C(N)=O)(c2ccccc2)c2ccccc2)CCCCC1
not listed: [1] | [2] | [4] | [5] | [6] | [7]
inactive: all other assays above

Sc1ccccc1Cl
not listed: [1] | [2] | [4] | [5] | [6] | [7]
inactive: all other assays above

CCc1ccc(C2CCNCC2)cc1
not listed: [1] | [2] | [4] | [5] | [6] | [7]
inactive: all other assays above

CN1CCC(N(Cc2ccccc2)c2ccccc2)CC1
not listed: [1] | [2] | [4] | [5] | [6] | [7] | [19]
inactive: all other assays above

CC(Cc1ccc2c(c1)OCO2)NO (centres undefined)
not listed: [1] | [2] | [4] | [5] | [6] | [7]
inactive: all other assays above

Clc1ccc(CO/N=C(\Cn2ccnc2)c2ccc(Cl)cc2Cl)c(Cl)c1
inactive: [3] | [8] | [9] | [10] | [11]

COc1cc(CC#N)cc(OC)c1OC
not listed: [1] | [2] | [4] | [5] | [6] | [7]
inactive: all other assays above

Nc1ccccc1C(=O)OCC(O)CO (centres undefined)
not listed: [1] | [2] | [4] | [5] | [6] | [7]
inactive: all other assays above

CCOC(=O)c1cncn1C(C)c1ccccc1 (centres undefined)
not listed: [1] | [2] | [4] | [5] | [6] | [7]
inactive: all other assays above

CCCC(C)C1(CC)C(=O)N=C(S)NC1=O (centres undefined)
not listed: [1] | [2] | [4] | [5] | [6] | [7]
inactive: all other assays above

CC1=C2[C@H]3OC(=O)[C@@H](C)[C@@H]3CC[C@@]2(C)C=CC1=O
not listed: [1] | [2] | [4] | [5] | [6] | [7] | [17] | [20]
inactive: all other assays above

CCS(=O)(=O)C(C)(C)S(=O)(=O)CC
not listed: [1] | [2] | [4] | [5] | [6] | [7] | [17]
inactive: all other assays above

C[N+](C)(C)CCOC(=O)C(O)(c1ccccc1)c1ccccc1
not listed: [1] | [2] | [4] | [5] | [6] | [7]
inactive: all other assays above

C[N+]1(C)[C@@H]2CC[C@H]1CC(OC(=O)C(CO)c1ccccc1)C2 (some centres undefined)
not listed: [1] | [2] | [4] | [5] | [6] | [7] | [19]
inactive: all other assays above

C#C[C@]1(O)C=C[C@H]2[C@@H]3CCC4=CC(=O)CC[C@@H]4[C@H]3CC[C@@]21CC
not listed: [1] | [2] | [4] | [5] | [6] | [7] | [20]
inactive: all other assays above

CCOC(=O)c1ncn2c1CN(C)C(=O)c1c(I)cccc1-2
not listed: [1] | [2] | [4] | [5] | [6] | [7] | [20]
inactive: all other assays above
